These results are taken from PubChem BioAssay (NCI).

Compounds without any hit were thinned out: in the full panel of roughly 79,000, 15% have a hit. Calls of active or inactive are those of the source. Cut-off read from the data, not from the text of the source: active = growth inhibition above about 70%; inactive = the rest.

The first test can be described thus: NCI Yeast Anticancer Drug Screen. Data for the bub3 strain (AID 167). Conditions: S. cerevisiae bub3 mutant strain, at 50.0 µM, hits give high values. Put shortly:
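Part of a panel of yeast mutants defective in DNA damage repair or cell cycle regulation. Each strain is grown with compound, and inhibition is calculated relative to solvent-treated cultures.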
With `CC(C)N=C(NC(C)C)SCCCCCCSC(=NC(C)C)NC(C)C`, the growth inhibition is -16.2% (inactive).
Consider `CCCCCOC(=S)SSSC(=S)OCCCCC`, for which the growth inhibition is 28.2% (inactive).
In the case of `CCCCCCCCCCCCCCCC[N+](C)(C)CC(=O)O`, the growth inhibition is 99% (active).
On the same count and under the same terms, the value for `Cc1cc(C)c([O-])c(-[n+]2c(-c3ccccc3)cc(-c3ccccc3)cc2-c2ccccc2)c1` was 92.2% (active); that for `CC(=O)NNc1ccc(Cl)cc1[N+](=O)[O-]` was 77.3% (active).
As for `O=C(NC(=Nc1ccccc1)SCCSC(=Nc1ccccc1)NC(=O)c1ccccc1)c1ccccc1`, the growth inhibition is 88% (active).
On the same count and under the same terms, the value for `CN(C)CCCNc1ccc(O)c2c1C(=O)c1ccccc1C2=O` was 89.7% (active); that for `COC(=O)C(=O)C(/C=N/C(=S)NCCc1ccc(OC)c(OC)c1)=C(/O)c1ccc([N+](=O)[O-])cc1` was 15.4% (inactive).
The same measure, in the same setting: the value for `CCCC(=O)OCC1CC2C=CC1C2` (stereo not given) was 15% (inactive); that for `CN(NC(=O)/C(=C/c1cc(Cl)cc(Cl)c1O)NC(=O)c1ccccc1)c1cnn(-c2ccccc2)c(=O)c1Cl` was 60% (inactive).
Regarding `CC(C)N(C(=O)CC1(O)CCCCC1)C(C)C`, the growth inhibition was -9.25% (inactive).
The same measure, in the same setting: the value for `COC(=O)C1C(c2ccccc2)=N[C@@H](c2ccccc2)[C@H]1C(=O)OC` (stereo not given in full) was 3.55% (inactive); that for `O=C1C(=Cc2ccccc2O)N=C(c2ccccc2)N1n1c(-c2ccccc2)nc2ccccc2c1=O` was 80.2% (active).
For the compound `CCOc1ccc2c(c1)[n+]([O-])c(-c1ccc([N+](=O)[O-])cc1)c(N)[n+]2[O-]`, the growth inhibition is 96% (active).
For the compound `O=C(NCCCNCCCCNCCCNC(=O)c1cc(-c2ccccc2)nc2ccccc12)c1cc(-c2ccccc2)nc2ccccc12`, the growth inhibition is 92.2% (active).
Regarding `CC1=C(C(=O)Nc2cccc3ccccc23)C(c2cccc([N+](=O)[O-])c2)C(C(=O)Nc2cccc3ccccc23)=C(C)N1`, the growth inhibition is 81.5% (active).
On the same count and under the same terms, with `O=C1OC(c2ccc(O)cc2)Sc2ccccc21` (stereo not given) the figure was 3.9% (inactive); with `CC(C)(C)c1ccc(-c2nc3ccccc3c(=O)o2)cc1`, 89.8% (active).
Still for that read-out and setting: with `O=C(N/C(=C/c1ccc(Cl)cc1Cl)c1nc2ccccc2s1)c1ccccc1` the figure was 98% (active); with `O=C(O)C/C(=C\c1ccco1)C(=O)O`, -27.9% (inactive); with `CN(C)Cc1cc(N=Nc2ccc(Cl)c(Cl)c2)ccc1O`, 88.5% (active).
Still for that read-out and setting: the value for `CC(=O)OC1C(O)C(C)OC(OC(=O)C2CCC3C(C2)OC2(CC(OC(=O)/C=C/c4ccccc4)C(C)CO2)C32CO2)C1OC1OC(C)C(O)C(O)C1O` (stereo not given) was 88% (active); that for `O=C1c2ccccc2C(=O)c2c(/C=C\N3CCCCC3)ccnc21` was 92.3% (active); that for `CCN(CC)c1ccc(NC(CC(O)c2ccccc2)c2ccccc2)cc1` (stereo not given) was 21.1% (inactive).
`CCOC(=O)Nc1nc2ccc(SC#N)cc2s1`: the growth inhibition was 88.2% (active).
Still for that read-out and setting: with `CSC(SC)C(SC)SC` the figure was -2.35% (inactive); with `N#CC(C(=O)C(=O)Nc1ccc(Cl)cc1)c1c(Cl)cccc1Cl` (stereo not given), 8.2% (inactive); with `CN(/N=C\c1cccc([N+](=O)[O-])c1)C(c1cccc([N+](=O)[O-])c1)N(C)/N=C/c1cccc([N+](=O)[O-])c1` (stereo not given), 16.5% (inactive).
Take `Oc1cc(Br)cc2cc(Br)cnc12`: the growth inhibition was 85.5% (active).
For `COc1ccccc1C(C)c1ccc2ccccc2c1C(=O)O` (stereo not given), the growth inhibition is 93.4% (active).
Still for that read-out and setting: with `Cc1ccnc2[nH]c3ccccc3c(=O)c12` the figure was 65.2% (inactive); with `COc1cc(OC)c(/C=C\c2ccnc3ccccc23)c(OC)c1`, 35% (inactive); with `COC(=O)C1(COCc2ccccc2)CCCC2OC21` (stereo not given), 2.45% (inactive).
As to `O=[N+]([O-])/C(=C\c1cccs1)c1ccccc1`, the growth inhibition was 99.5% (active).
The same measure, in the same setting: the value for `Cc1cc(C(O)(c2cc(C)c(O)c(C(=O)O)c2)c2cc(C)c(O)c(C(=O)O)c2)cc(C(=O)O)c1O` was -11.7% (inactive); that for `CC(C)C(C)(C(=O)O)C(C)C` was -5.5% (inactive); that for `CN(Cc1cc(Cl)cc(Cl)c1)CC(C(=O)c1ccccc1)c1ccccc1` (stereo not given) was 41.5% (inactive).
For the compound `O=c1[nH]c(Cc2ccccc2)nc2c1sc1nc3ccccc3n12`, the growth inhibition is -33.4% (inactive).
As to `CC(NNC(=S)N1CCCC1)c1cccnn1` (stereo not given), the growth inhibition was 91.2% (active).
As to `Cc1ccc2c(c1)C(O)(c1ccccc1)CCS2` (stereo not given), the growth inhibition was 86.8% (active).

The next test is described as follows: NCI Yeast Anticancer Drug Screen. Data for the mlh1 rad18 strain (AID 175). Particulars: S. cerevisiae mlh1 rad18 strain growth inhibition; at 5.0 µM (retest, dose inferred, filed as 0.5); hits give high values. Put shortly:
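Steps: expose repair-defective yeast to compound; measure growth; express inhibition against vehicle-treated controls.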
Take `CC(C)N=C(NC(C)C)SCCCCCCSC(=NC(C)C)NC(C)C`: the growth inhibition is -1% (inactive).
The same measure, in the same setting: the value for `CCCCCOC(=S)SSSC(=S)OCCCCC` was 16% (inactive); that for `CCCCCCCCCCCCCCCC[N+](C)(C)CC(=O)O` was 5% (inactive).
On the same count and under the same terms, with `Cc1cc(C)c([O-])c(-[n+]2c(-c3ccccc3)cc(-c3ccccc3)cc2-c2ccccc2)c1` the figure was 3% (inactive); with `CC(=O)NNc1ccc(Cl)cc1[N+](=O)[O-]`, 28% (inactive).
`O=C(NC(=Nc1ccccc1)SCCSC(=Nc1ccccc1)NC(=O)c1ccccc1)c1ccccc1`: the growth inhibition is 1% (inactive).
The same measure, in the same setting: the value for `CN(C)CCCNc1ccc(O)c2c1C(=O)c1ccccc1C2=O` was 97% (active); that for `COC(=O)C(=O)C(/C=N/C(=S)NCCc1ccc(OC)c(OC)c1)=C(/O)c1ccc([N+](=O)[O-])cc1` was -3% (inactive).
For the compound `CCCC(=O)OCC1CC2C=CC1C2` (stereo not given), the growth inhibition was -1% (inactive).
On the same count and under the same terms, with `CN(NC(=O)/C(=C/c1cc(Cl)cc(Cl)c1O)NC(=O)c1ccccc1)c1cnn(-c2ccccc2)c(=O)c1Cl` the figure was -7% (inactive); with `CC(C)N(C(=O)CC1(O)CCCCC1)C(C)C`, 0% (inactive); with `COC(=O)C1C(c2ccccc2)=N[C@@H](c2ccccc2)[C@H]1C(=O)OC` (stereo not given in full), 1% (inactive).
Same read-out and setting: the value for `O=C1C(=Cc2ccccc2O)N=C(c2ccccc2)N1n1c(-c2ccccc2)nc2ccccc2c1=O` was 11% (inactive); that for `CCOc1ccc2c(c1)[n+]([O-])c(-c1ccc([N+](=O)[O-])cc1)c(N)[n+]2[O-]` was 56% (inactive); that for `O=C(NCCCNCCCCNCCCNC(=O)c1cc(-c2ccccc2)nc2ccccc12)c1cc(-c2ccccc2)nc2ccccc12` was 46% (inactive).
On the same count and under the same terms, the value for `CC1=C(C(=O)Nc2cccc3ccccc23)C(c2cccc([N+](=O)[O-])c2)C(C(=O)Nc2cccc3ccccc23)=C(C)N1` was -22% (inactive).
As for `O=C1OC(c2ccc(O)cc2)Sc2ccccc21` (stereo not given), the growth inhibition is 8% (inactive).
As for `CC(C)(C)c1ccc(-c2nc3ccccc3c(=O)o2)cc1`, the growth inhibition is -3% (inactive).
With `O=C(N/C(=C/c1ccc(Cl)cc1Cl)c1nc2ccccc2s1)c1ccccc1`, the growth inhibition was 26% (inactive).
On the same count and under the same terms, the value for `O=C(O)C/C(=C\c1ccco1)C(=O)O` was -4% (inactive).
Still for that read-out and setting: the value for `CN(C)Cc1cc(N=Nc2ccc(Cl)c(Cl)c2)ccc1O` was 0% (inactive).
The same measure, in the same setting: the value for `CC(=O)OC1C(O)C(C)OC(OC(=O)C2CCC3C(C2)OC2(CC(OC(=O)/C=C/c4ccccc4)C(C)CO2)C32CO2)C1OC1OC(C)C(O)C(O)C1O` (stereo not given) was 34% (inactive).
For the compound `O=C1c2ccccc2C(=O)c2c(/C=C\N3CCCCC3)ccnc21`, the growth inhibition was 37% (inactive).
On the same count and under the same terms, with `CCN(CC)c1ccc(NC(CC(O)c2ccccc2)c2ccccc2)cc1` (stereo not given) the figure was -5% (inactive); with `CCOC(=O)Nc1nc2ccc(SC#N)cc2s1`, 9% (inactive).
On the same count and under the same terms, with `CSC(SC)C(SC)SC` the figure was -1% (inactive).
Still for that read-out and setting: with `N#CC(C(=O)C(=O)Nc1ccc(Cl)cc1)c1c(Cl)cccc1Cl` (stereo not given) the figure was 14% (inactive); with `CN(/N=C\c1cccc([N+](=O)[O-])c1)C(c1cccc([N+](=O)[O-])c1)N(C)/N=C/c1cccc([N+](=O)[O-])c1` (stereo not given), 0% (inactive).
As for `Oc1cc(Br)cc2cc(Br)cnc12`, the growth inhibition was 96% (active).
Consider `COc1ccccc1C(C)c1ccc2ccccc2c1C(=O)O` (stereo not given), for which the growth inhibition was 2% (inactive).
On to `Cc1ccnc2[nH]c3ccccc3c(=O)c12`, for which the growth inhibition was 36% (inactive).
Regarding `COc1cc(OC)c(/C=C\c2ccnc3ccccc23)c(OC)c1`, the growth inhibition is 41% (inactive).
With `COC(=O)C1(COCc2ccccc2)CCCC2OC21` (stereo not given), the growth inhibition is 9% (inactive).
For `O=[N+]([O-])/C(=C\c1cccs1)c1ccccc1`, the growth inhibition was 96% (active).
As for `Cc1cc(C(O)(c2cc(C)c(O)c(C(=O)O)c2)c2cc(C)c(O)c(C(=O)O)c2)cc(C(=O)O)c1O`, the growth inhibition was 2% (inactive).
As for `CC(C)C(C)(C(=O)O)C(C)C`, the growth inhibition was 1% (inactive).
As to `CN(Cc1cc(Cl)cc(Cl)c1)CC(C(=O)c1ccccc1)c1ccccc1` (stereo not given), the growth inhibition was 29% (inactive).
Still for that read-out and setting: the value for `O=c1[nH]c(Cc2ccccc2)nc2c1sc1nc3ccccc3n12` was 18% (inactive).
For the compound `CC(NNC(=S)N1CCCC1)c1cccnn1` (stereo not given), the growth inhibition was 97% (active).
Regarding `Cc1ccc2c(c1)C(O)(c1ccccc1)CCS2` (stereo not given), the growth inhibition was 66% (inactive).
